According to PubChem BioAssay AID2113 (National Center for Advancing Translational Sciences (NCATS), 2009):
Inconclusive results are not listed. A call without a number means that no potency is given here. Activity calls are given as the source filed them. The call rests on the fitted dose curve; in most records, active means well fitted curve in either direction with a large enough effect; inconclusive means small, poorly fitted or top-dose-only effect; inactive means no such curve, though single readings can be large or run the other way.

Biological target: Lysosomal alpha-glucosidase (Homo sapiens) (UniProt P10253)
Assay: Confirmation of Inhibitors and Activators of Human alpha-Glucosidase From Spleen Homogenate;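 on potency: fluorescence of 4-methylumbelliferone released from a fluorogenic glucopyranoside substrate at pH 5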
How it was run: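 Compounds titrated against spleen-homogenate alpha-glucosidase, pH 5.0, 1 mM 4-MU-glucoside substrate, 37 C for 40 min. Fluorescence after pH 10 stop, normalised to no-enzyme and enzyme controls; Hill-equation AC50.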
Potency means the concentration at half of the fitted maximal effect.

| Structure (SMILES) | Potency |
| --- | --- |
| O=S(=O)(c1ccc2ccccc2c1)N1CCOCC1 | inactive |
| CCCN1CNc2c(c(=O)[nH]c(=S)n2CCc2cc(OC)ccc2OC)C1 | 20 µM (active) |
| CCOC(=O)c1c(-c2ccc(-c3ccccc3)cc2)csc1NC(=O)CCN1CCOCC1 | inactive |
| CCCN1CNc2c(c(=O)[nH]c(=S)n2CCc2ccc(OCC)c(OCC)c2)C1 | 25.1 µM (active) |
| N#Cc1ccc(N2CCN(S(=O)(=O)c3ccc4c(c3)CC(=O)N4)CC2)cc1 | 1.16 µM [inhibitor] (active) |
| CCC(C)N1CNc2c(c(=O)[nH]c(=S)n2-c2cccc(C)c2)C1 (stereo not drawn) | inactive |
| CCc1sc(-c2cc3ccccc3oc2=O)nc1-c1ccccc1 | inactive |
| O=C(COC(=O)c1ccccc1Br)NCCc1ccc(F)cc1 | inactive |
| Cc1ccc(S(=O)(=O)N2CCN(C(=O)C3COc4ccccc4O3)CC2)cc1C (stereo not drawn) | inactive |
| O=c1oc2ccc(Cl)cc2cc1-c1nc2c(s1)CCc1ccccc1-2 | inactive |
| O=S(=O)(c1ccccc1)N1CCN(c2ccccc2)CC1 | inactive |
| CC1CCc2nc(-c3cc4c(ccc5ccccc54)oc3=O)sc2C1 (stereo not drawn) | inactive |
| O=S(=O)(c1ccccc1)N1CCN(Cc2ccccc2)CC1 | inactive |
| Clc1ccc(-c2ccnc(Oc3cc(Cl)ccc3Cl)n2)cc1 | inactive |
| COc1ccc(/C=C/c2nnc(NC(=O)CSc3ccccc3)s2)cc1 | inactive |
| O=S(=O)(c1ccc(Cl)cc1)N1CCOCC1 | inactive |
| COc1ccc2nc(-c3ccc(N(C)C)cc3)sc2c1 | 7.08 µM (active) |
| COc1cc(C2c3cc4c(cc3C(OC3OC5COC(C)O[C@@H]5C(O)C3O)C3COC(=O)C23)OCO4)cc(OC)c1O (stereo partly drawn) | 25.1 µM (active) |
